Inconclusive results are not listed. Where a call stands in place of a potency, no number is given. Active and inactive are the calls of the source. Unless noted, the call rests on the fitted dose curve; in most records, active means well fitted curve in the direction sought with a large enough effect in the repeat runs; inconclusive means weak or mixed curves; inactive means no such curve, though single readings can be large; an effect the other way counts as inactive or inconclusive.
Test: qHTS assay for small molecule activators of the heat shock response signaling pathway - cell viability counter screen (AID 743209); further: nearly all actives have a fitted effect of over 50% in size
Settings: HSE-bla HeLa viability, CellTiter-Glo luminescence, 5 h; series mostly up to 62.6 µM
How it was run: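 CellSensor HSE-bla HeLa cells, plated overnight at 37 C/5% CO2, were exposed to compounds in DMSO for 5 h at 37 C. Viability was then read in the same wells by CellTiter-Glo luminescence after 30 min at room temperature.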
Potency means the concentration at half of the fitted maximal effect.

Question: With `N#CC1(c2ccc(F)cc2)CCC(=O)CC1` as the molecule, how does the Potency read?
Answer: Its Potency is “inactive”.

Question: With `Cc1cccc(N(C)C(=S)Oc2ccc3c(c2)C2CCC3C2)c1` (stereo not drawn) as the molecule, how does the Potency read?
Answer: Its Potency is “inactive”.

Question: With `O=c1cc(-c2ccc(O)cc2)oc2cc(O)cc(O)c12` as the molecule, how does the Potency read?
Answer: The Potency was 12.3 µM (active).

Question: Which Potency does the source give for `Cc1oc(-c2ccccc2)nc1CCC(=O)c1ccc(CC2SC(=O)NC2=O)cc1` (stereo not drawn) here?
Answer: The Potency was “inactive”.

Question: With `CC[C@@]1(O)C(=O)OCc2c1cc1n(c2=O)Cc2c-1nc1ccccc1c2/C=N/OC(C)(C)C` as the molecule, how does the Potency read?
Answer: The Potency was 0.473 µM (active).

Question: With `CC1=C(C(=O)OC(C)C)C(c2cccc([N+](=O)[O-])c2)C(C(=O)OC2CN(C(c3ccccc3)c3ccccc3)C2)=C(N)N1` (stereo not drawn) as the molecule, how does the Potency read?
Answer: The Potency was 10.6 µM (active).

Question: For `CCCCCCCC(=O)[O-].CCCCCCCC(=O)[O-].[Zn+2]`, which Potency is on record?
Answer: The Potency was “inactive”.

Question: With `CCCCCOc1ccccc1/C(=C\SC)n1ccnc1` as the molecule, how does the Potency read?
Answer: The Potency was “inactive”.

Question: Which Potency does the source give for `O=[N+]([O-])c1cc([N+](=O)[O-])c2ccc(S(=O)(=O)O)cc2c1O` here?
Answer: Its Potency is “inactive”.

Question: Which Potency does the source give for `Cc1[nH]nc2c1N=C(c1ccccc1Cl)c1cc([N+](=O)[O-])ccc1N2` here?
Answer: Its Potency is 15.5 µM (active).

Question: For `CN(C)CCCOC1(Cc2ccccc2)CCCCCC1`, which Potency is on record?
Answer: Its Potency is “inactive”.

Question: Which Potency does the source give for `C/C(=C(/OCCOc1ccc(Cl)cc1)c1ccc(Cl)cc1Cl)n1ccnc1` here?
Answer: The Potency was “inactive”.

Question: For `CN1CCC(Nc2ncc3ncnc(Nc4ccc(F)c(Cl)c4)c3n2)CC1`, which Potency is on record?
Answer: The Potency was “inactive”.

Question: For `Cc1cccc2c1cc1ccc3cccc4ccc2c1c34`, which Potency is on record?
Answer: Its Potency is “inactive”.

Question: For `OCCN1CCN(CC/C=C2/c3ccccc3Sc3ccc(C(F)(F)F)cc32)CC1`, which Potency is on record?
Answer: Its Potency is “inactive”.

Question: For `CCc1cc(SCc2sc(-c3ccc(C(F)(F)F)cc3)nc2CN2CCN(c3ccc(OC)cc3)CC2)ccc1OCC(=O)O`, which Potency is on record?
Answer: The Potency was 24.5 µM (active).

Question: With `CCC(CN)=C(c1ccccc1)c1ccccc1` as the molecule, how does the Potency read?
Answer: Its Potency is “inactive”.

Question: Which Potency does the source give for `CC(C)(C)C1CCC(CC2=C(O)c3ccccc3C(=O)C2=O)CC1` (stereo not drawn) here?
Answer: Its Potency is “inactive”.

Question: Which Potency does the source give for `CCCCCCCCNC(C)C(O)c1ccc(SC(C)C)cc1` (stereo not drawn) here?
Answer: The Potency was 18.8 µM (active).

Question: With `COC(=O)c1cc(Cl)ccc1OC` as the molecule, how does the Potency read?
Answer: The Potency was “inactive”.

Question: Which Potency does the source give for `Nc1ccc2c3c(cccc13)-c1ccccc1-2` here?
Answer: Its Potency is “inactive”.

Test: qHTS assay for small molecule activators of the heat shock response signaling pathway (AID 743210; active means well fitted activation curve with a large enough effect in the signal ratio in the repeat runs, with a control signal flat, not every such curve was filed as active; the % refers to the signal ratio;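 on activation: HeLa cells with beta-lactamase reporter driven by heat shock elements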)
Settings: HeLa HSE-bla reporter, beta-lactamase ratio, 5 h; series mostly up to 62.6 µM
How it was run: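 In HSE-bla HeLa cells, 5 h compound incubation (37 C) precedes addition of LiveBLAzer B/G substrate; after 2.5 h at room temperature, fluorescence intensity indicates reporter induction.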

Question: For `N#CC1(c2ccc(F)cc2)CCC(=O)CC1`, which Potency is on record?
Answer: The Potency was “inactive”.

Question: With `Cc1cccc(N(C)C(=S)Oc2ccc3c(c2)C2CCC3C2)c1` (stereo not drawn) as the molecule, how does the Potency read?
Answer: The Potency was “inactive”.

Question: With `O=c1cc(-c2ccc(O)cc2)oc2cc(O)cc(O)c12` as the molecule, how does the Potency read?
Answer: Its Potency is “inactive”.

Question: Which Potency does the source give for `COc1cccc(N)c1` here?
Answer: Its Potency is “inactive”.

Question: Which Potency does the source give for `CCCCCCCC(=O)[O-].CCCCCCCC(=O)[O-].[Zn+2]` here?
Answer: The Potency was “inactive”.

Question: For `CN(C)CCCOC1(Cc2ccccc2)CCCCCC1`, which Potency is on record?
Answer: Its Potency is “inactive”.

Question: With `CN1CCC(Nc2ncc3ncnc(Nc4ccc(F)c(Cl)c4)c3n2)CC1` as the molecule, how does the Potency read?
Answer: Its Potency is 13.9 µM (active).

Question: With `OCCN1CCN(CC/C=C2/c3ccccc3Sc3ccc(C(F)(F)F)cc32)CC1` as the molecule, how does the Potency read?
Answer: Its Potency is “inactive”.

Question: For `CCC(CN)=C(c1ccccc1)c1ccccc1`, which Potency is on record?
Answer: Its Potency is “inactive”.

Question: For `CC(C)(C)C1CCC(CC2=C(O)c3ccccc3C(=O)C2=O)CC1` (stereo not drawn), which Potency is on record?
Answer: Its Potency is “inactive”.

Question: For `COC(=O)c1cc(Cl)ccc1OC`, which Potency is on record?
Answer: The Potency was “inactive”.

Question: With `Cc1cc(=O)oc2cc(N(C)C)ccc12` as the molecule, how does the Potency read?
Answer: Its Potency is 34.7 µM (active).

Test: qHTS assay to identify small molecule agonists of the peroxisome proliferator-activated receptor delta (PPARd) signaling pathway - cell viability counter screen (AID 743211); further: nearly all actives have a fitted effect of over 55% in size
Settings: PPARd-bla HEK293H viability, CellTiter-Glo luminescence, 17 h; series mostly up to 62.6 µM
How it was run: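 In the same wells used for beta-lactamase reporter measurement, cytotoxicity is scored by CellTiter-Glo. HEK293H PPARd-bla cells receive compound for 17 h at 37C following a 5 h settling period.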

Question: With `CCCCCCCCOC(=O)c1ccc(O)cc1` as the molecule, how does the Potency read?
Answer: The Potency was 48.8 µM (active).

Question: With `N#CC1(c2ccc(F)cc2)CCC(=O)CC1` as the molecule, how does the Potency read?
Answer: Its Potency is “inactive”.

Question: Which Potency does the source give for `Cc1cccc(N(C)C(=S)Oc2ccc3c(c2)C2CCC3C2)c1` (stereo not drawn) here?
Answer: The Potency was “inactive”.

Question: With `O=c1cc(-c2ccc(O)cc2)oc2cc(O)cc(O)c12` as the molecule, how does the Potency read?
Answer: The Potency was “inactive”.

Question: For `CC[C@@]1(O)C(=O)OCc2c1cc1n(c2=O)Cc2c-1nc1ccccc1c2/C=N/OC(C)(C)C`, which Potency is on record?
Answer: The Potency was 11.9 µM (active).

Question: Which Potency does the source give for `NC(=O)C1(N2CCCCC2)CCN(CCCN2c3ccccc3CCc3ccc(Cl)cc32)CC1` here?
Answer: The Potency was 11.9 µM (active).

Question: With `COc1cccc(N)c1` as the molecule, how does the Potency read?
Answer: The Potency was “inactive”.

Question: Which Potency does the source give for `CC1=C(C(=O)OC(C)C)C(c2cccc([N+](=O)[O-])c2)C(C(=O)OC2CN(C(c3ccccc3)c3ccccc3)C2)=C(N)N1` (stereo not drawn) here?
Answer: The Potency was 11.9 µM (active).

Question: For `CCCCCCCC(=O)[O-].CCCCCCCC(=O)[O-].[Zn+2]`, which Potency is on record?
Answer: The Potency was “inactive”.

Question: For `Cc1ccc(O)c2ncccc12`, which Potency is on record?
Answer: Its Potency is 0.841 µM (active).

Question: With `O=[N+]([O-])c1cc([N+](=O)[O-])c2ccc(S(=O)(=O)O)cc2c1O` as the molecule, how does the Potency read?
Answer: Its Potency is “inactive”.

Question: Which Potency does the source give for `Cc1[nH]nc2c1N=C(c1ccccc1Cl)c1cc([N+](=O)[O-])ccc1N2` here?
Answer: The Potency was 5.49 µM (active).

Question: For `CN(C)CCCOC1(Cc2ccccc2)CCCCCC1`, which Potency is on record?
Answer: The Potency was “inactive”.

Question: For `O=c1[nH]sc2cc(Cl)ccc12`, which Potency is on record?
Answer: Its Potency is 26.6 µM (active).

Question: With `CN1CCC(Nc2ncc3ncnc(Nc4ccc(F)c(Cl)c4)c3n2)CC1` as the molecule, how does the Potency read?
Answer: The Potency was 23.7 µM (active).

Question: For `Cc1cccc2c1cc1ccc3cccc4ccc2c1c34`, which Potency is on record?
Answer: The Potency was “inactive”.

Question: With `OCCN1CCN(CC/C=C2/c3ccccc3Sc3ccc(C(F)(F)F)cc32)CC1` as the molecule, how does the Potency read?
Answer: The Potency was 26.6 µM (active).

Question: Which Potency does the source give for `CCc1cc(SCc2sc(-c3ccc(C(F)(F)F)cc3)nc2CN2CCN(c3ccc(OC)cc3)CC2)ccc1OCC(=O)O` here?
Answer: Its Potency is 7.76 µM (active).

Question: Which Potency does the source give for `CCC(CN)=C(c1ccccc1)c1ccccc1` here?
Answer: Its Potency is 29.8 µM (active).

Question: With `CC(C)(C)C1CCC(CC2=C(O)c3ccccc3C(=O)C2=O)CC1` (stereo not drawn) as the molecule, how does the Potency read?
Answer: Its Potency is “inactive”.

Question: With `COC(=O)c1cc(Cl)ccc1OC` as the molecule, how does the Potency read?
Answer: Its Potency is “inactive”.

Question: With `Clc1ccc(C(Cn2ccnc2)OCc2ccc(Sc3ccccc3)cc2)c(Cl)c1` (stereo not drawn) as the molecule, how does the Potency read?
Answer: The Potency was 29.8 µM (active).

Question: With `Nc1ccc2c3c(cccc13)-c1ccccc1-2` as the molecule, how does the Potency read?
Answer: The Potency was 55.5 µM (active).

Question: For `Cc1cc(=O)oc2cc(N(C)C)ccc12`, which Potency is on record?
Answer: Its Potency is “inactive”.

Question: For `O=C(Oc1ccccc1)c1ccccc1C(=O)Oc1ccccc1`, which Potency is on record?
Answer: Its Potency is “inactive”.

Reference: PubChem BioAssay (Tox21)
